Screening results: PubChem, National Center for Advancing Translational Sciences (NCATS)
Vaccinia mCherry = qHTS for Stage-Specific Inhibitors of Vaccinia Orthopoxvirus: mCherry Reporter Primary qHTS. Vaccinia virus mCherry reporter infection, fluorescence. 0.63% of 310,000 active. AID 720579, 2013. Potency, µM (doses to about 36.5 µM), for the others: at the highest dose activity change, negative = inhibition, actives largely listed as inhibitors; calls by dose curve; tested in A549 cells; also: potency is read from the fitted curve at half-maximal effect; nearly all actives have a fitted effect of over 35% in size
VACV Venus inh = qHTS for Stage-Specific Inhibitors of Vaccinia Orthopoxvirus: Venus Reporter Primary qHTS; 0.46% of 330,000 active; Vaccinia virus Venus reporter expression, fluorescence; Potency, µM (series often up to 36.5 µM), inactives show at the top dose activity change, negative = inhibition, usual class: inhibitors; calls by dose curve; tested in A549 cells; also: potency is read from the fitted curve at half-maximal effect; nearly all actives have a fitted effect of over 30% in size
HCV inh = qHTS Assay for Inhibitors of Hepatitis C Virus (HCV) | 3.4% of 340,000 active | Potency, µM (titrated, usually from 41.8 µM), inactives show at the top dose activity change, negative = inhibition, actives largely listed as inhibitors | Huh7.5.1 HCVcc-Cre infection, luciferase reporter, 44 h; active = well fitted inhibition curve with a large enough effect; inconclusive = small, poorly fitted or top-dose-only effect, or another doubt; inactive = no such curve, though single readings can be large or run the other way; also: potency is read from the fitted curve at half-maximal effect
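Infectious HCVcc-Cre (~0.5 moi) was added to cells just after compound, with cells seeded 4 h earlier at 1,000 per well. Luciferase activity after 44 h culture reported infection; substrate was incubated 15 min at room temperature before reading.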
FMDV inh = High Throughput Screening for Foot and Mouth Disease Virus Antivirals; 1.2% of 410,000 active; FMDV antiviral cell-based qHTS; Potency, µM (titrated, usually from 57.9 µM), for inactives: at the highest dose activity change, negative = inhibition, most hits filed as inhibitors; AID 1159524, 2015; calls by dose curve; tested in HEK293T cells; also: read-out not given here; potency is read from the fitted curve at half-maximal effect; nearly all actives have a fitted effect of over 45% in size
HCMV antiviral = qHTS Assay for inhibitors of the human cytomegalovirus (HCMV). activity change, negative = inhibition, % at 57.5 µM. HFF cells, HCMV-luciferase reporter, 72 h; stronger effect = lower value. 4.5% of 410,000 active; in the data active = activity change below about -60%; inconclusive = no clear call, values can overlap the other calls; inactive = above about -39%
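After 16 h attachment at 37C, HFF cells received test compound and HCMV-luciferase (1 PFU/cell); reporter luminescence read 72 h later, data normalized against buffer-only and known inhibitor Salinomycin.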
Numbers without * were called inactive; [ ] = another dose, or the depositor's remark. An excerpt weighted towards active compounds, which were near 7.3% of everything screened. % is scaled to controls: 0 for no effect and ±100 for the full control effect.

What do the screens show for `CCOc1ccc2nc(NC(=O)CN3CCC(n4nnc5cc(F)ccc54)CC3)sc2c1`?
HCV inh: inconclusive; FMDV inh: inconclusive; HCMV antiviral: -68*

How did COc1ccc(-c2cc(C(F)(F)F)nc(SCC(=O)N3CCCCC3)n2)cc1OC do in these assays?
Vaccinia mCherry: 0%; VACV Venus inh: -5%; FMDV inh: inconclusive; HCMV antiviral: -13

Results for COc1ccc2cc(C(=O)NCCCN3CCCC3=O)[nH]c2c1 ?
HCV inh: 1%; FMDV inh: 27%; HCMV antiviral: 88

How did Cc1cccc(C)c1NC(=O)COC(=O)c1ccc2[nH]c3c(c2c1)CCCC3 do in these assays?
HCV inh: -27%; FMDV inh: -15%; HCMV antiviral: inconclusive

Results for Cc1cc(C)c(C)c(S(=O)(=O)ON2C(=O)c3ccccc3C2=O)c1C ?
Vaccinia mCherry: -14%; VACV Venus inh: -19%; HCV inh: inconclusive; FMDV inh: inconclusive; HCMV antiviral: -76*

How did NC(=S)Nc1ncc(C(F)(F)F)cc1Cl do in these assays?
Vaccinia mCherry: -9%; VACV Venus inh: -9%; HCV inh: -14%; FMDV inh: -13%; HCMV antiviral: -92*

What do the screens show for `N#Cc1ccccc1NC(=O)c1ccccc1OCC(=O)Nc1ccc2c(c1)oc1ccccc12`?
Vaccinia mCherry: -11%; VACV Venus inh: -4%; HCV inh: -17%; HCMV antiviral: 21

What do the screens show for `COc1ccc(OCCN2CCN(C(=O)c3ccc(OC(F)F)c(OC)c3)CC2)cc1`?
Vaccinia mCherry: -4%; VACV Venus inh: -12%; HCV inh: inconclusive; FMDV inh: -28%; HCMV antiviral: -63*

Results for CC1CC(C)CN(CCCNC(=O)c2cn(C)c3ccc(S(=O)(=O)N4CCCC4)cc3c2=O)C1 (centres undefined) ?
Vaccinia mCherry: 0%; VACV Venus inh: -16%; HCV inh: -6%; FMDV inh: 41%; HCMV antiviral: 4

Results for CN(C)CCCN(C(=O)c1cc2cc([N+](=O)[O-])ccc2s1)c1nc2cc3c(cc2s1)OCCO3 ?
Vaccinia mCherry: 14µM*; VACV Venus inh: 13µM*; HCV inh: inconclusive; FMDV inh: 40µM*; HCMV antiviral: -98*

What do the screens show for `COc1ccc(N2CCN(C(=O)CCCN3C(=O)c4cccc5cccc(c45)C3=O)CC2)cc1`?
HCV inh: inconclusive; FMDV inh: inconclusive; HCMV antiviral: -32

How did COc1ccc(-c2cc(C)no2)cc1S(=O)(=O)N1CCN(c2ccccc2F)CC1 do in these assays?
Vaccinia mCherry: inactive; VACV Venus inh: inconclusive; HCV inh: 7.1µM*; FMDV inh: inconclusive; HCMV antiviral: inconclusive

Results for CCS(=O)(=O)N1CCc2cc(C(=O)NCc3ccc(Cl)cc3)ccc21 ?
Vaccinia mCherry: -12%; VACV Venus inh: 1%; FMDV inh: -25%; HCMV antiviral: -18

How did Cc1cc(OCCn2cc(/C(N)=N/O)c3ccccc32)ccc1Cl do in these assays?
Vaccinia mCherry: inconclusive; VACV Venus inh: inconclusive; HCV inh: 7.1µM*; HCMV antiviral: 3

What do the screens show for `CN(C(=O)C1CCN(S(=O)(=O)c2cccs2)CC1)C1CCCCC1`?
Vaccinia mCherry: -14%; VACV Venus inh: -11%; HCV inh: 21%; HCMV antiviral: -27

Results for Cc1cc(C)c(NC(=O)C2CCN(c3nc4ccccc4[nH]3)CC2)c(C)c1 ?
Vaccinia mCherry: -10%; VACV Venus inh: -8%; FMDV inh: 2%; HCMV antiviral: active

What do the screens show for `O=C(CSC1=NS(=O)(=O)c2ccccc2N1)NCc1ccc(F)cc1`?
Vaccinia mCherry: -19%; VACV Venus inh: -12%; HCV inh: 7%; FMDV inh: 18%; HCMV antiviral: 34

What do the screens show for `COC(=O)[C@@]12C[C@@H](CC(=O)NCC34CC5CC(CC(C5)C3)C4)C(=O)N(CCc3ccc(OC)c(OC)c3)C1=CCC(C)(C)C2`?
Vaccinia mCherry: inconclusive; VACV Venus inh: inconclusive; FMDV inh: inconclusive; HCMV antiviral: 13

What do the screens show for `O=C(CSc1nccn1Cc1ccc(F)cc1)Nc1ccc2c(c1)OCO2`?
Vaccinia mCherry: -8%; VACV Venus inh: -3%; FMDV inh: 14%; HCMV antiviral: 11

How did Cc1ccc(NC(=O)Nc2ccnc(-c3cccnc3)n2)cc1 do in these assays?
HCV inh: 11µM*; FMDV inh: -20%; HCMV antiviral: -87*

Results for CCOc1ccc(CN(CCO)CCO)cc1[N+](=O)[O-] ?
Vaccinia mCherry: -18%; VACV Venus inh: -7%; HCV inh: 17%; FMDV inh: -12%; HCMV antiviral: -68*

Results for CC(=NNc1nc2ccccc2s1)c1ccncn1 ?
Vaccinia mCherry: 2.8µM*; VACV Venus inh: inconclusive; HCV inh: inconclusive; FMDV inh: 0%; HCMV antiviral: -100*

What do the screens show for `Cc1cc(C(=O)N/N=C/c2cc(Br)cc(Br)c2OC(=O)c2cccc(F)c2)n[nH]1`?
Vaccinia mCherry: inconclusive; VACV Venus inh: -15%; HCV inh: inconclusive; FMDV inh: -23%; HCMV antiviral: -96*

What do the screens show for `C/C(=N\Nc1ccccn1)c1ccc(OC(F)F)cc1`?
Vaccinia mCherry: inconclusive; VACV Venus inh: inconclusive; HCV inh: 8.9µM*; FMDV inh: 23%; HCMV antiviral: 34

How did O=C1COc2cc(S(=O)(=O)CCC(=O)N3CCN(c4ccccc4)CC3)c(Cl)cc2N1 do in these assays?
Vaccinia mCherry: 1%; VACV Venus inh: 1%; FMDV inh: 0%; HCMV antiviral: -23

How did O=C(CNC(=O)c1ccccc1Cl)N/N=C/c1ccc([N+](=O)[O-])s1 do in these assays?
Vaccinia mCherry: inconclusive; VACV Venus inh: inconclusive; HCV inh: 13µM*; FMDV inh: -10%; HCMV antiviral: -93*

How did CCOc1ccc(-n2c(=O)c3c(C)c(C)sc3n(CC(=O)NCCc3ccccc3)c2=O)cc1 do in these assays?
Vaccinia mCherry: -13%; VACV Venus inh: -9%; FMDV inh: -11%; HCMV antiviral: 6

What do the screens show for `Cc1ccc(-c2nnc(NC(=O)c3ccc([N+](=O)[O-])o3)o2)c(C)c1`?
Vaccinia mCherry: inconclusive; VACV Venus inh: inconclusive; HCV inh: inconclusive; FMDV inh: -16%; HCMV antiviral: inconclusive

How did S=C(Nc1cccc(Br)c1)c1ccccc1 do in these assays?
HCV inh: -11%; FMDV inh: -2%; HCMV antiviral: -74*

How did CCN(Cc1ccccc1)S(=O)(=O)c1ccc(C(=O)N(CCCN(C)C)c2nc3cc4c(cc3s2)OCCO4)cc1 do in these assays?
Vaccinia mCherry: -27%; VACV Venus inh: inconclusive; HCV inh: 11µM*; FMDV inh: inconclusive; HCMV antiviral: -34
